One assay addresses PUM1 PUF domain R1-YRR (Homo sapiens, UniProt Q14671 828-1176, S863Y;Q867R). Briefly: yeast three-hybrid, YBZ-1, SC-Leu-His + 0.5 mM 3-AT, 4 days. The settings on record: tags: N-Gal4 AD-HA kept; label: inside an RPR1-promoter hybrid RNA with tandem MS2 sites; ssRNA. The gist of the method: (§1)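 The interaction score is the logarithmic change in variant frequency from input to selection. It uses log2, with a pseudocount of 1 for absent variants, and frequencies came from PCR-amplified, Illumina-sequenced repeat regions. The libraries were Pumilio-1 PUF domains randomized at the three base-contacting residues per repeat, co-expressed with matching RNA elements in strain YBZ-1 (LexA–MS2 coat fusion, HIS3 reporter). Plating lasted four days on SC-Leu (input) or SC-Leu-His + 0.5 mM 3-AT (selection).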
Chain of PUM1 PUF domain R1-YRR (Q14671 828-1176 S863Y/Q867R): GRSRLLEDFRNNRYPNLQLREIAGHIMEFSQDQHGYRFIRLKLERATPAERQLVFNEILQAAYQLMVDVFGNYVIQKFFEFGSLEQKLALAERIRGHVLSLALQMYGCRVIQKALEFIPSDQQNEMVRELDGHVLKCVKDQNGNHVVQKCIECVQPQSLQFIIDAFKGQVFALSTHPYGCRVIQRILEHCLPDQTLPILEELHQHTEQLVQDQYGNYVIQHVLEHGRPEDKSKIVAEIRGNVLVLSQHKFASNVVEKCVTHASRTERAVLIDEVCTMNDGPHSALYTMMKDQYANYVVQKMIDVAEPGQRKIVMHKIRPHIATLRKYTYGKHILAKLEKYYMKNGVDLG
Turning to “GGCUAGAACUAGUGGAUCCCCCGGCGCCCGGCGGCUCGAGCCCGGGUAAGUGUAAAUUGUCUGCAUGCCGCCGGGCGCCAUGCCUGCAGGUCGACUCUAGAAAACAUG”, the binding signal is 8.31 log2 enrichment (interaction score).
With “GGCUAGAACUAGUGGAUCCCCCGGCGCCCGGCGGCUCGAGCCCGGGUAAGUGUAAAUGGUCUGCAUGCCGCCGGGCGCCAUGCCUGCAGGUCGACUCUAGAAAACAUG”, the binding signal is 4.42 log2 enrichment (interaction score).
In the case of “GGCUAGAACUAGUGGAUCCCCCGGCGCCCGGCGGCUCGAGCCCGGGUAAGUGUAAAUCGUCUGCAUGCCGCCGGGCGCCAUGCCUGCAGGUCGACUCUAGAAAACAUG”, the binding signal was 7.93 log2 enrichment (interaction score).

For another assay, the target named is PUM1 PUF domain R3-CFG (Homo sapiens, UniProt Q14671 828-1176, R936F;Q939G). Described as above. Conditions: tags: N-Gal4 AD-HA kept; label: inside an RPR1-promoter hybrid RNA with tandem MS2 sites; ssRNA. The gist of the method:
as §1
Turning to “GGCUAGAACUAGUGGAUCCCCCGGCGCCCGGCGGCUCGAGCCCGGGUAAGUGUAAUUAGUCUGCAUGCCGCCGGGCGCCAUGCCUGCAGGUCGACUCUAGAAAACAUG”, the binding signal was 2.06 log2 enrichment (interaction score).
As to “GGCUAGAACUAGUGGAUCCCCCGGCGCCCGGCGGCUCGAGCCCGGGUAAGUGUAAGUAGUCUGCAUGCCGCCGGGCGCCAUGCCUGCAGGUCGACUCUAGAAAACAUG”, the binding signal is 1.61 log2 enrichment (interaction score).
Regarding “GGCUAGAACUAGUGGAUCCCCCGGCGCCCGGCGGCUCGAGCCCGGGUAAGUGUAAAUAGUCUGCAUGCCGCCGGGCGCCAUGCCUGCAGGUCGACUCUAGAAAACAUG”, the binding signal is 3.86 log2 enrichment (interaction score).

(Values after paper PMC8384837, “Expanding the binding specificity for RNA recognition by a PUF domain”.)
